The supplement of paper PMC10849652
The full data set covers some 8,800 targets. This sample favours those with a hit. About 0.5% of all pairs of compound and target were hits.

Tests used:
Assay in all cases: log2 fold change, soluble protein after heating vs DMSO (PISA); higher = thermal stabilisation; K562 lysate, 10 uM; active = over 0.2 and 3.5 SD of the protein, either way, in both replicates (recomputed)
erlotinib = compound: C#Cc1cccc(Nc2ncnc3cc(OCCOC)c(OCCOC)cc23)c1 [erlotinib]
Procedure, shortened: (§1)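 Thermal stability, expressed as log-two fold change relative to solvent controls, is given from duplicates. Crude K562 extract in PBS pH 7.4 with 1 mM MgCl2, at 1 mg/mL protein, was treated with 10 μM compound for 30 min and heated in aliquots for 3 min across 48°C-58°C. After pooling, adjustment to 0.5% NP-40 at 4°C and centrifugation at 21,000xg for 90 min, supernatant protein was measured by TMTpro 16plex LC-MS/MS with channel sums equalised.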

[1] = compound: C/C(=N\NC(=O)C1=CC(=CC=C1)S(=O)(=O)N2CCOCC2)/C3=C(C=CC(=C3)Cl)O
Procedure, shortened: as §1

[2] = compound: C1=CC(=CC=C1C2=NC3=C(N2)C=C(C=C3)C(=O)N)OC4=CC=C(C=C4)Cl
Procedure, shortened: as §1

[3] = compound: C1=CC2=C(C=CC(=C2)/C=C\3/C(=O)NC(=NCC4=CC=CS4)S3)N=C1
Procedure, shortened: as §1

[4] = compound: C1=CC2=NC=CN=C2C=C1/C=C/3\C(=O)NC(=O)S3
Procedure, shortened: as §1

[5] = compound: C1=CC=C(C=C1)C2=NC(=C(N2)C3=CC=NC=C3)C4=CC(=C(C=C4)Cl)O
Procedure, shortened: as §1

[6] = compound: C1=CC=C2C(=C1)C3=NNC4=CC=CC(=C43)C2=O
Procedure, shortened: as §1

[7] = compound: C1CCN(C1)C(=O)NC2=CC=CC(=C2)NC3=NC=C(C(=N3)NCCC4=CN=CN4)Br
Procedure, shortened: as §1

[8] = compound: C1CN(CCC1(CC2=CC=C(C=C2)Cl)N)C3=NC=NC4=C3C=CN4
Procedure, shortened: as §1

IRAK-1-4 Inhibitor I = compound: C1COCCN1CCN2C3=CC=CC=C3N=C2NC(=O)C4=CC(=CC=C4)[N+](=O)[O-] [IRAK-1-4 Inhibitor I]
Procedure, shortened: as §1

ibrutinib = compound: C=CC(=O)N1CCC[C@@H](n2nc(-c3ccc(Oc4ccccc4)cc3)c3c(N)ncnc32)C1 [ibrutinib]
Procedure, shortened: as §1

[9] = compound: CC(=O)c1cnc2ccc(-c3cc(Cl)c(O)c(Cl)c3)nc2c1N[C@H]1CC[C@H](CN(C)C)CC1
Procedure, shortened: as §1

ralimetinib = compound: CC(C)(C)Cn1c(N)nc2ccc(-c3[nH]c(C(C)(C)C)nc3-c3ccc(F)cc3)nc21 [ralimetinib]
Procedure, shortened: as §1

[10] = compound: CC(C)(O)CC(=O)NCCn1ccc2ncnc(Nc3ccc(Oc4cccc(C(F)(F)F)c4)c(Cl)c3)c21
Procedure, shortened: as §1

[11] = compound: CC(C)C1=C2N=C(C=C(N2N=C1)NCC3=CC=CC=C3)NCCCCCCN
Procedure, shortened: as §1

[12] = compound: CC1=C(C(CC(=O)N1)C2=CC=C(C=C2)C(F)(F)F)C(=O)NC3=C(C=C4C(=C3)C=NN4)F
Procedure, shortened: as §1

[13] = compound: CC1=C(C2=C(C=C1)C(=O)C3=CC=CC=C3N2CCCN)C
Procedure, shortened: as §1

[14] = compound: CC1=C(C=C(C=C1)NC(=O)C2=CC(=CC=C2)C(C)(C)C#N)NC3=CC4=C(C=C3)N=CN(C4=O)C
Procedure, shortened: as §1

[15] = compound: CC1=C(C=C(C=C1)NC(=O)C2=CC(=CC=C2)N(C)C)NC(=O)C3=CC=C(C=C3)O
Procedure, shortened: as §1

[16] = compound: CC1=CC=C(C=C1)SC2=C3C=C(SC3=CN=C2)C(=O)N
Procedure, shortened: as §1

Measured: log2 fold change

PDE2A (UniProt O00408)
Sequence of UniProt O00408 (O00408 whole entry, looked up): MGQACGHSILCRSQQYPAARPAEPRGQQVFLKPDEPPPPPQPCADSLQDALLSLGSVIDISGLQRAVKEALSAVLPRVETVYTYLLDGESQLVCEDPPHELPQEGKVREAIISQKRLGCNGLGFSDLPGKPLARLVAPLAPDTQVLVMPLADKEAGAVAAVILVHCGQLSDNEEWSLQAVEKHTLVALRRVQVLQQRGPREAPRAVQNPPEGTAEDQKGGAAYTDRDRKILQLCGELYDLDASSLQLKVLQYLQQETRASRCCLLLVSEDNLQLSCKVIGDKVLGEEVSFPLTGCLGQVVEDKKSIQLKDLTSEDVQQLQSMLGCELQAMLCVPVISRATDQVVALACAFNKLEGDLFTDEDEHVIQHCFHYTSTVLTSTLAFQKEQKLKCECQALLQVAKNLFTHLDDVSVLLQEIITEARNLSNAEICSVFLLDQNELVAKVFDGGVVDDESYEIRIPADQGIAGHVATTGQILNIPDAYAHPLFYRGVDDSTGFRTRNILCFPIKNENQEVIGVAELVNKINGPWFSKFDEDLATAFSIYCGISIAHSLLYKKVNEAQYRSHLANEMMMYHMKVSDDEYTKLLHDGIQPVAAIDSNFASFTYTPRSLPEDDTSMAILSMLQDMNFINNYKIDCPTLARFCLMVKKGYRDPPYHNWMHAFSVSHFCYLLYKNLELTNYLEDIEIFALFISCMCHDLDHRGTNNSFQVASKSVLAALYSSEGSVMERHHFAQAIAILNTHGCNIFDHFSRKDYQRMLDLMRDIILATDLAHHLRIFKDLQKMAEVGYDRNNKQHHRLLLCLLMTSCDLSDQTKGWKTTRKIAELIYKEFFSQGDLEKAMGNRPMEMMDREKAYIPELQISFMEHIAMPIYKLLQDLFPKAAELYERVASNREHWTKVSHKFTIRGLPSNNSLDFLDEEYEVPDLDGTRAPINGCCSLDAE
inactive: erlotinib -0.015 | [1] 0.082 | [2] 0.12 | [3] -0.337 | [4] -0.055 | [5] 0.249 | [6] -0.257 | [7] 0.001 | [8] -0.027 | IRAK-1-4 Inhibitor I 0.18 | ibrutinib -0.008 | [9] -0.148 | ralimetinib -0.202 | [10] -0.107 | [11] -0.045 | [12] -0.018 | [13] 0.025 | [14] -0.038 | [15] 0.01 | [16] -0.11

PHLDB1 (UniProt Q86UU1)
inactive: erlotinib 0.01 | [1] -0.044 | [2] 0.032 | [3] -0.081 | [4] -0.031 | [5] 0.101 | [6] -0.158 | [7] -0.032 | [8] 0.068 | IRAK-1-4 Inhibitor I -0.044 | ibrutinib 0.05 | [9] 0.049 | ralimetinib -0.094 | [10] 0.096 | [11] -0.021 | [12] 0.004 | [13] -0.009 | [14] 0.114 | [15] -0.001 | [16] 0.156

PRKACA (UniProt P17612)
active: [9] 0.767
inactive: erlotinib -0.033 | [1] -0.056 | [2] 0.049 | [3] 0.016 | [4] -0.015 | [5] -0.015 | [6] 0.034 | [7] 0.234 | [8] 0.34 | IRAK-1-4 Inhibitor I 0.015 | ibrutinib 0.021 | ralimetinib 0.029 | [10] -0.106 | [11] -0.045 | [12] 0.059 | [13] -0.046 | [14] -0.118 | [15] -0.008 | [16] -0.057

PPIE (UniProt Q9UNP9)
Sequence of UniProt Q9UNP9 (Q9UNP9 whole entry, looked up): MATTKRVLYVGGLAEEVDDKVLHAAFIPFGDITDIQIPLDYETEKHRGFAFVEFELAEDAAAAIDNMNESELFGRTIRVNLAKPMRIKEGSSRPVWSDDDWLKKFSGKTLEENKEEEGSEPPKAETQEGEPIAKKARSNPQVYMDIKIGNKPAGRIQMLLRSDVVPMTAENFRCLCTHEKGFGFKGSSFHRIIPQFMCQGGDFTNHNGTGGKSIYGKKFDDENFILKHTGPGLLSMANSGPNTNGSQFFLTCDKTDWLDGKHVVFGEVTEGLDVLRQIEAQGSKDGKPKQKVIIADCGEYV
inactive: erlotinib 0.005 | [1] -0.022 | [2] 0.064 | [3] 0.031 | [4] -0.008 | [5] 0.001 | [6] -0.002 | [7] -0.025 | [8] 0.025 | IRAK-1-4 Inhibitor I -0.019 | ibrutinib -0.047 | [9] -0.015 | ralimetinib -0.041 | [10] -0.05 | [11] -0.025 | [12] -0.043 | [13] 0.021 | [14] 0.024 | [15] 0.034 | [16] -0.035

PLIN2 (UniProt Q99541)
Sequence of UniProt Q99541 (Q99541 whole entry, looked up): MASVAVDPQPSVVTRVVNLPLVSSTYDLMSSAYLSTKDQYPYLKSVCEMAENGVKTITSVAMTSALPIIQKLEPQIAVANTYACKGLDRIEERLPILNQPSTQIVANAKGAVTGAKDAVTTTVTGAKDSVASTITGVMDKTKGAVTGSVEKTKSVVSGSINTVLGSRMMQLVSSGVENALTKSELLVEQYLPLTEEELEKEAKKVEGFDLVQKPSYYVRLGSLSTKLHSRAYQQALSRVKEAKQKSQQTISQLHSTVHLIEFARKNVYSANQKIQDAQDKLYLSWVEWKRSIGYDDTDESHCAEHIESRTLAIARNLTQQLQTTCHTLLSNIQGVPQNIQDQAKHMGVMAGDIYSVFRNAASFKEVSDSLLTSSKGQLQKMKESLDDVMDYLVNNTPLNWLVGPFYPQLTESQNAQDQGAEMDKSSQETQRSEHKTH
inactive: erlotinib 0.013 | [1] 0.024 | [2] -0.093 | [3] 0.004 | [4] 0.028 | [5] -0.015 | [6] -0.045 | [7] 0.021 | [8] -0.042 | IRAK-1-4 Inhibitor I 0 | ibrutinib 0.015 | [9] 0.031 | ralimetinib -0.014 | [10] -0.022 | [11] -0.001 | [12] 0.069 | [13] -0.007 | [14] 0.016 | [15] 0.025 | [16] 0

PGLS (UniProt O95336)
Sequence of UniProt O95336 (O95336 whole entry, looked up): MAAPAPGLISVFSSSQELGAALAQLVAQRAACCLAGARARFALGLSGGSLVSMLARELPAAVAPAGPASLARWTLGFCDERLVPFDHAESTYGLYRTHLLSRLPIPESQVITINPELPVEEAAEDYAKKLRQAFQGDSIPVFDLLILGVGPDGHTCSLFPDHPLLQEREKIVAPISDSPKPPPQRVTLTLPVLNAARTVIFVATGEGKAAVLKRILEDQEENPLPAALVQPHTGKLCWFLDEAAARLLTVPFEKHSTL
inactive: erlotinib -0.019 | [1] -0.026 | [2] -0.08 | [3] -0.039 | [4] -0.039 | [5] -0.077 | [6] -0.04 | [7] -0.112 | [8] 0.025 | IRAK-1-4 Inhibitor I -0.043 | ibrutinib 0.012 | [9] -0.08 | ralimetinib 0.06 | [10] 0.008 | [11] 0.001 | [12] -0.012 | [13] -0.075 | [14] 0.038 | [15] -0.003 | [16] 0.077

POLR2B (UniProt P30876)
inactive: erlotinib 0.031 | [1] 0.019 | [2] -0.014 | [3] 0.012 | [4] -0.016 | [5] -0.008 | [6] -0.024 | [7] 0.002 | [8] -0.004 | IRAK-1-4 Inhibitor I -0.007 | ibrutinib -0.011 | [9] -0.017 | ralimetinib 0.025 | [10] -0.018 | [11] 0.005 | [12] 0.029 | [13] -0.031 | [14] -0.014 | [15] 0.028 | [16] 0.032

PTMA (UniProt P06454)
Sequence of UniProt P06454 (P06454 whole entry, looked up): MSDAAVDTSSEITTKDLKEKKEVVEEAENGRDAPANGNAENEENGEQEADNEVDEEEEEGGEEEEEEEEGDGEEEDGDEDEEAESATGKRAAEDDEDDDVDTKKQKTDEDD
inactive: erlotinib -0.002 | [1] 0.062 | [2] 0.067 | [3] -0.013 | [4] -0.002 | [5] 0.01 | [6] -0.017 | [7] -0.009 | [8] -0.017 | IRAK-1-4 Inhibitor I -0.037 | ibrutinib 0.015 | [9] 0.028 | ralimetinib -0.121 | [10] 0.009 | [11] 0.004 | [12] -0.068 | [13] 0.006 | [14] 0.023 | [15] -0.015 | [16] 0.002

PTP4A1 (UniProt Q93096)
Sequence of UniProt Q93096 (Q93096 whole entry, looked up): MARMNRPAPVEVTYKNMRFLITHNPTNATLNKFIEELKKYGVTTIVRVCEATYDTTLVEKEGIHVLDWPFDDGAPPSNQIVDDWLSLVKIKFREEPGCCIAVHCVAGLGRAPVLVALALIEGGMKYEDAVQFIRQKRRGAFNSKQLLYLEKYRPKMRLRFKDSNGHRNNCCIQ
inactive: erlotinib -0.005 | [1] 0.01 | [2] 0.014 | [3] -0.001 | [4] -0.013 | [5] -0.022 | [6] -0.086 | [7] 0.05 | [8] -0.066 | IRAK-1-4 Inhibitor I -0.014 | ibrutinib 0.011 | [9] 0.027 | ralimetinib 0.015 | [10] -0.071 | [11] -0.031 | [12] -0.113 | [13] -0.007 | [14] -0.012 | [15] -0.048 | [16] 0

PREP (UniProt P48147)
Sequence of UniProt P48147 (P48147 whole entry, looked up): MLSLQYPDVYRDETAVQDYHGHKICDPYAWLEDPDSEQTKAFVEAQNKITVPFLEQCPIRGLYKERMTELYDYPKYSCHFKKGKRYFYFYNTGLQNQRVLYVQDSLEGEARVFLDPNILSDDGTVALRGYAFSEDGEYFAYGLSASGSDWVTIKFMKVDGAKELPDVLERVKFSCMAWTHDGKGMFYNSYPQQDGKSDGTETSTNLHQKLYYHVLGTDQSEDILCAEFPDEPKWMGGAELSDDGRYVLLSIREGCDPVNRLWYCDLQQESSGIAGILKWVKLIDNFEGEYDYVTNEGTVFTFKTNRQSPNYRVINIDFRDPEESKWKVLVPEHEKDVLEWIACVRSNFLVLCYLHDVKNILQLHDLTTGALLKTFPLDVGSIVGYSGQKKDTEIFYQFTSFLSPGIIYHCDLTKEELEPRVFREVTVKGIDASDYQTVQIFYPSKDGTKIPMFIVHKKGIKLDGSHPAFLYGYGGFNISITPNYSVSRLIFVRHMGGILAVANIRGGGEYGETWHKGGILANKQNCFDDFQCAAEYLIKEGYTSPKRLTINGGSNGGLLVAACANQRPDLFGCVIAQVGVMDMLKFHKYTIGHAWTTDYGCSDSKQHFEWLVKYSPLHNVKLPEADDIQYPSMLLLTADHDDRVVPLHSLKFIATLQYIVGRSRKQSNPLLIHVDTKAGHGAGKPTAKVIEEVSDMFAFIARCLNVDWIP
inactive: erlotinib 0.026 | [1] -0.016 | [2] 0.028 | [3] -0.007 | [4] -0.002 | [5] 0.002 | [6] -0.002 | [7] -0.024 | [8] 0.014 | IRAK-1-4 Inhibitor I -0.007 | ibrutinib 0.019 | [9] 0 | ralimetinib 0.015 | [10] 0.004 | [11] -0.008 | [12] 0.011 | [13] -0.009 | [14] -0.006 | [15] 0.006 | [16] 0.011

PUS3 (UniProt Q9BZE2)
Sequence of UniProt Q9BZE2 (Q9BZE2 whole entry, looked up): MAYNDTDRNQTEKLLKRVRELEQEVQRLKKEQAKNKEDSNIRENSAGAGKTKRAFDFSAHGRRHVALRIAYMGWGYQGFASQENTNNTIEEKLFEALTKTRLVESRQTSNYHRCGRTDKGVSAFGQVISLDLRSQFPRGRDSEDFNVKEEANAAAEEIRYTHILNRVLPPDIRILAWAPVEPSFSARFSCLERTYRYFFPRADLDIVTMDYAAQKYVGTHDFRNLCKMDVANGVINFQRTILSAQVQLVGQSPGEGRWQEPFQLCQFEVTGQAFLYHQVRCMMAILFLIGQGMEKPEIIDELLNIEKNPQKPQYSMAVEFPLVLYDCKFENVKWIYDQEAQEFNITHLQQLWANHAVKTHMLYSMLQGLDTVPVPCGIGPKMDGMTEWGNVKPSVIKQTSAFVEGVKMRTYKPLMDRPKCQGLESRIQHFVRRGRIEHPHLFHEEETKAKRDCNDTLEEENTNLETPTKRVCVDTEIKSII
inactive: erlotinib -0.014 | [1] 0.043 | [2] -0.028 | [3] -0.048 | [4] 0.048 | [5] -0.006 | [6] -0.064 | [7] -0.028 | [8] 0.097 | IRAK-1-4 Inhibitor I -0.058 | ibrutinib -0.034 | [9] -0.025 | ralimetinib 0.05 | [10] 0.094 | [11] -0.046 | [12] 0.045 | [13] 0.136 | [14] -0.12 | [15] -0.006 | [16] 0

PUS1 (UniProt Q9Y606)
inactive: erlotinib 0.033 | [1] -0.174 | [2] 0.007 | [3] 0.01 | [4] 0.024 | [5] 0.005 | [6] -0.06 | [7] 0.016 | [8] -0.021 | IRAK-1-4 Inhibitor I 0.004 | ibrutinib 0.006 | [9] 0.004 | ralimetinib 0.013 | [10] -0.006 | [11] 0.005 | [12] -0.009 | [13] -0.032 | [14] 0.028 | [15] 0.031 | [16] -0.021

PRIM1 (UniProt P49642)
Sequence of UniProt P49642 (P49642 whole entry, looked up): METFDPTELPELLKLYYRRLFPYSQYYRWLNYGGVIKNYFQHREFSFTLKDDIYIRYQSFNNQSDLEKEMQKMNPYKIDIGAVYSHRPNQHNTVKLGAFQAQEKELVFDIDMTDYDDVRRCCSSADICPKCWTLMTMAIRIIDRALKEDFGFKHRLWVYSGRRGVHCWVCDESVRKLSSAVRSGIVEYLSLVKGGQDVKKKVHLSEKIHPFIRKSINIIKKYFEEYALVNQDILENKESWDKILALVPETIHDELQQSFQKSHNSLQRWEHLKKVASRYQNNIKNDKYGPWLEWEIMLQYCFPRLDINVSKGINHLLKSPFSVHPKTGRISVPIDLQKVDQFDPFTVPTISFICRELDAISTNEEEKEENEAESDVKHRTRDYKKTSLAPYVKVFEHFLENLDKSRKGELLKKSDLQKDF
inactive: erlotinib -0.004 | [1] 0.061 | [2] -0.011 | [3] -0.01 | [4] -0.03 | [5] 0.02 | [6] 0 | [7] -0.006 | [8] 0.002 | IRAK-1-4 Inhibitor I 0.003 | ibrutinib -0.016 | [9] 0.014 | ralimetinib 0.056 | [10] 0.056 | [11] 0.016 | [12] 0.027 | [13] -0.019 | [14] 0.015 | [15] 0.011 | [16] 0.02

PMPCA (UniProt Q10713)
Sequence of UniProt Q10713 (Q10713 whole entry, looked up): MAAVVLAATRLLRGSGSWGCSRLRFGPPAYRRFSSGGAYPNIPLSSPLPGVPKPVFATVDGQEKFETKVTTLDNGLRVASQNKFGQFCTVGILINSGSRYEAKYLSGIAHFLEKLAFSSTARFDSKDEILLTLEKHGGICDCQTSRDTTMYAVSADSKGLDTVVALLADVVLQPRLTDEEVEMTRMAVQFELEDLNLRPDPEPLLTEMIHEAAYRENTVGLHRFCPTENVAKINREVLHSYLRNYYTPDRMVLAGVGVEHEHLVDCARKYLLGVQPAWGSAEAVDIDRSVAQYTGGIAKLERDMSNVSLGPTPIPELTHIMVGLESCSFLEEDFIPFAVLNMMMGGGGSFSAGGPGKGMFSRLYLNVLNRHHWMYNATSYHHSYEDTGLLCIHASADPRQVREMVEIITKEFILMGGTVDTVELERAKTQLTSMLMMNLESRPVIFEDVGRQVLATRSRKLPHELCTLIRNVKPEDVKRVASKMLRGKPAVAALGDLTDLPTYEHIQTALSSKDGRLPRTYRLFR
inactive: erlotinib -0.034 | [1] -0.012 | [2] 0.073 | [3] 0.008 | [4] -0.006 | [5] 0.043 | [6] -0.014 | [7] -0.026 | [8] -0.012 | IRAK-1-4 Inhibitor I 0.007 | ibrutinib -0.052 | [9] -0.023 | ralimetinib 0.006 | [10] -0.038 | [11] -0.047 | [12] -0.043 | [13] -0.041 | [14] 0.033 | [15] -0.036 | [16] 0.015

PTGS1 isoform 6 (UniProt P23219)
Sequence of UniProt P23219 (P23219 whole entry, looked up): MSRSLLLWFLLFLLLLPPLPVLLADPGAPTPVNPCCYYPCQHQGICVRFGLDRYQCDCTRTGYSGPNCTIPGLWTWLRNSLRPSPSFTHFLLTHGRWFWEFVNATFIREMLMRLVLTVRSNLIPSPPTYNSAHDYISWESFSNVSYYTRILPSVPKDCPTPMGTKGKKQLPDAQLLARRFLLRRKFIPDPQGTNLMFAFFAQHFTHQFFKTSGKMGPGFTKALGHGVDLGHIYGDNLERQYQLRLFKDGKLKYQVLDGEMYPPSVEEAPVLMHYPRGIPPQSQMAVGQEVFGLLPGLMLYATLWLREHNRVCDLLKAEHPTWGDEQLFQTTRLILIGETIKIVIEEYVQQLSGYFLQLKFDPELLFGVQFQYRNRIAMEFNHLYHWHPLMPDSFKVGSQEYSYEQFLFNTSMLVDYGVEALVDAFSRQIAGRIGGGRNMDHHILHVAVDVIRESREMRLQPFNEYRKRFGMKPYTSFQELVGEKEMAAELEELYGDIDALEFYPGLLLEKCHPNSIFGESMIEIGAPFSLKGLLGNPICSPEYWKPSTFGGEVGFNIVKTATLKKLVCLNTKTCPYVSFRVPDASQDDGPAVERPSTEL
inactive: erlotinib -0.044 | [1] 0.118 | [2] 0.033 | [3] -0.105 | [4] -0.005 | [5] 0.086 | [6] -0.03 | [7] 0.008 | [8] -0.025 | IRAK-1-4 Inhibitor I 0.061 | ibrutinib 0.109 | [9] 0.022 | ralimetinib -0.001 | [10] -0.075 | [11] -0.043 | [12] 0.023 | [13] -0.039 | [14] 0.023 | [15] -0.011 | [16] -0.026

POLR2M (UniProt P0CAP2)
inactive: erlotinib 0.075 | [1] -0.053 | [2] 0.014 | [3] 0.034 | [4] -0.013 | [5] 0.027 | [6] -0.045 | [7] -0.182 | [8] -0.002 | IRAK-1-4 Inhibitor I 0.026 | ibrutinib -0.011 | [9] 0.014 | ralimetinib -0.018 | [10] -0.042 | [11] -0.001 | [12] -0.014 | [13] -0.046 | [14] -0.055 | [15] -0.008 | [16] 0.007
